DT40 TDP1 no CPT – qHTS for Inhibitors of human tyrosyl-DNA phosphodiesterase 1 (TDP1): qHTS in cells in absence of CPT; DT40 Tdp1-/- hTDP1 cells, no CPT, ATP luminescence, 48 h; Potency, µM (titrated, usually from 46.2 µM), usual class: inhibitors; 15% of 420,000 active; AID 686978, 2013; also: nearly all actives have a fitted effect of over 55% in size
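DT40 Tdp1-/-;hTDP1 cells, no CPT (DMSO vehicle only), 400 cells/well; compounds pin-transferred; ≥48 hr, 37 °C; CellTiter-Glo 30 min RT dark, luminescence read.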
ELG1 repair inh – ELG1-dependent DNA repair inhibition. Potency, µM (highest dose often 46.1 µM), most hits filed as inhibitors. HEK293T ELG1-luciferase reporter, luminescence, 16 h; DNA damage induced by 5-fluorouridine. 2.3% of 330,000 active; also: nearly all actives have a fitted effect of over 55% in size
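Reporter activity after DNA damage by 5-fluorouridine is monitored. Compound-treated cells incubate 16 hr at 37 °C, then ONE-Glo is added for 30 min before luminescence reading.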
VP16 counter – Gal4-VP16 reporter inhibition counter-screen. Drosophila S2 Gal4-VP16 UAS-luciferase, luminescence, 20 h. Potency, µM (series often up to 53.6 µM), most hits filed as inhibitors. 3.5% of 310,000 active. AID 2546;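 also: Gal4-VP16 expression switched on by copper sulfate through the metallothionein promoter; nearly all actives have a fitted effect of over 50% in size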
RORgamma inh – inhibitors of mouse ROR gamma transcriptional activity; Potency, µM (doses to about 53.6 µM), hits mostly inhibitors; P51450; 5.4% of 310,000 active; AID 2551; Drosophila S2 Gal4-RORgamma UAS-luciferase reporter, 20 h; also: nearly all actives have a fitted effect of over 60% in size
Target sequence (P51450 whole entry, looked up, the tested form may be a part): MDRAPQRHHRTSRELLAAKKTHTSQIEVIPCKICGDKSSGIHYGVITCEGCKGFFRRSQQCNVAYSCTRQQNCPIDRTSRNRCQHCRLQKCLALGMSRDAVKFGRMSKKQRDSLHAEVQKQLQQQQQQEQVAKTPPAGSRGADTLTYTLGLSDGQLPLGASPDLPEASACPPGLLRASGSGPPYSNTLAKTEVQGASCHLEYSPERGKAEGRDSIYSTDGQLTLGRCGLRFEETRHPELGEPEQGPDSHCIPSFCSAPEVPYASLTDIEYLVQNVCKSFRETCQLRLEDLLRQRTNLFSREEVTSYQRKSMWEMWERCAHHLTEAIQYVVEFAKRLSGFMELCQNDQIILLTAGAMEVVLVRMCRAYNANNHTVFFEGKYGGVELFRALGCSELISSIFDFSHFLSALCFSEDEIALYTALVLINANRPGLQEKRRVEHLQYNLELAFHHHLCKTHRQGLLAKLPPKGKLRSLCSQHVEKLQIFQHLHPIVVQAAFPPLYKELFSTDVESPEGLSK
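Luminescence from a UAS-regulated Photinus luciferase reporter in stably transfected Drosophila Schneider cells is measured; decreased signal marks ROR gamma inhibition. Fusion expression is induced by 700 uM copper sulfate for 20 hr.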
IL-1B inflam inh – blocks inflammasome-driven IL-1 beta release; THP-1 LPS/ATP IL-1B secretion, AlphaLISA, 16 h; active compounds read low; activity change, % at 57.5 µM; 4.7% of 360,000 active; in the data active = activity change below about -50%; inconclusive = mostly about -30% to -49%
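THP-1 cells pretreated 1 hr with compounds (up to 57.5 uM final), then stimulated with LPS (250 ng/mL final) plus ATP (1.25 mM final); secreted IL-1B measured by AlphaLISA after 16 hr, decreased signal indicating inhibition.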
DT40 TDP1 CPT – DT40-hTDP1 cell growth loss with CPT; 12% of 420,000 active; AID 686979; chicken DT40 Tdp1-/-;hTDP1 cells + 20 nM CPT, ATP luminescence, 48 h; Potency, µM (series often up to 46.2 µM), actives largely listed as inhibitors; also: nearly all actives have a fitted effect of over 55% in size
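Chicken DT40 Tdp1-/- cells complemented with human TDP1, 400 cells/well, exposed to compounds plus 20 nM camptothecin for at least 48 h at 37 C; viability read as ATP content by CellTiter-Glo luminescence.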
Numbers stand for hits; [ ] = dose if it differs, or a comment. An excerpt weighted towards active compounds, which were near 21% of everything screened. Unless noted, calls follow the shape of the dose curve; as a rule, active = well fitted curve in the direction sought with a large enough effect; inconclusive = small, poorly fitted or top-dose-only effect, or another doubt; inactive = no such curve, though single readings can be large; an effect the other way counts as inactive or inconclusive.

Screening COc1ccc(-c2noc(CCC(=O)NCCCN3CCN(c4ccc(F)cc4)CC3)n2)cc1 returned DT40 TDP1 no CPT 18µM, ELG1 repair inh inactive, VP16 counter inactive[10 µM], RORgamma inh inconclusive, IL-1B inflam inh inactive and DT40 TDP1 CPT 18µM.
COc1ccc(S(=O)(=O)Nc2ccc3c(c2)CC(=O)N([C@@H](C)CO)C[C@@H](C)[C@@H](CN(C)Cc2ccccc2)O3)cc1 was read as DT40 TDP1 no CPT 16µM, ELG1 repair inh inactive, IL-1B inflam inh inactive and DT40 TDP1 CPT 18µM.
`CNS(=O)(=O)c1cccc(C(=O)OCC(=O)N2CC(C)OC(C)C2)c1` (stereo not drawn) gave DT40 TDP1 no CPT inactive, ELG1 repair inh inactive, VP16 counter inactive, RORgamma inh inactive, IL-1B inflam inh inactive and DT40 TDP1 CPT inactive.
Screening Cc1ccc(-c2cc(N)n(-c3ccccc3)n2)cc1 returned DT40 TDP1 no CPT inactive, ELG1 repair inh inconclusive, VP16 counter inactive, RORgamma inh inactive, IL-1B inflam inh inconclusive and DT40 TDP1 CPT inactive.
`CC(=O)Nc1cc(C(F)(F)F)ccc1OCCOc1ccccc1` gave DT40 TDP1 no CPT 16µM, IL-1B inflam inh inactive and DT40 TDP1 CPT inconclusive.
`CCCCNC(=O)c1ccc2nc(CC)c(N(C)Cc3cccs3)n2c1` gave DT40 TDP1 no CPT inconclusive, IL-1B inflam inh -74 and DT40 TDP1 CPT 18µM.
`Cc1cc(C)c2sc(N(CCCN(C)C)C(=O)c3ccc(S(=O)(=O)N(C)Cc4ccccc4)cc3)nc2c1` gave DT40 TDP1 no CPT inconclusive, ELG1 repair inh inconclusive, IL-1B inflam inh -110 and DT40 TDP1 CPT inconclusive.
Screening CCN1CCN(C(c2cccs2)C(C)NS(=O)(=O)c2ccc(Br)cc2)CC1 (stereo not drawn) returned DT40 TDP1 no CPT 26µM, ELG1 repair inh inactive, VP16 counter inactive, RORgamma inh inactive, IL-1B inflam inh inactive and DT40 TDP1 CPT inconclusive.
For C#CCOCCOCCOCCNc1nc(N2CCN(C(=O)CCCCCCCCCCNC(=O)[C@@H](CCC(=O)O)n3cc(CCCCCN)nn3)CC2)nc(N2CCN(C(=O)CCCCCCCCCCNC(=O)[C@H](CO)n3cc(CCCCCN)nn3)CC2)n1 the results were DT40 TDP1 no CPT inactive, ELG1 repair inh inactive, IL-1B inflam inh inconclusive and DT40 TDP1 CPT inactive.
CN(C[C@@H](CC1CCCCC1)N(C[C@H](Cc1ccccc1)N(CCc1ccccc1)N=O)N=O)N=O was read as DT40 TDP1 no CPT inconclusive, ELG1 repair inh inactive, VP16 counter inactive, RORgamma inh inactive, IL-1B inflam inh inactive and DT40 TDP1 CPT 23µM.
`O=c1c2cc3c(cc2nc2sc(Nc4ccccc4)nn12)OCO3` gave DT40 TDP1 no CPT inconclusive and DT40 TDP1 CPT inactive.
C(=C\c1ccnc2ccccc12)/c1ccccc1 was read as DT40 TDP1 no CPT 13µM and DT40 TDP1 CPT inconclusive.
`CC1CCC(C(C)C)C(OCC(O)C[N+]2(C)CCCCC2)C1` (stereo not drawn) gave DT40 TDP1 no CPT 12µM, ELG1 repair inh inactive, VP16 counter inactive, RORgamma inh inactive, IL-1B inflam inh inactive and DT40 TDP1 CPT inconclusive.
For Cc1ccccc1C(=O)N1CCC[C@H]1C(=O)N1CCC[C@H]1C(=O)NCc1ccccn1 the results were DT40 TDP1 no CPT inactive, IL-1B inflam inh inactive and DT40 TDP1 CPT inactive.
`COC(=O)c1ccc2nc(-c3ccccc3)c(Cc3cccc(F)c3)n2c1` gave DT40 TDP1 no CPT inconclusive, IL-1B inflam inh inactive and DT40 TDP1 CPT inconclusive.
For O=C(c1ccc(Cl)c(S(=O)(=O)N2CCOCC2)c1)N1CCOCC1 the results were DT40 TDP1 no CPT inactive, ELG1 repair inh inactive, VP16 counter inactive, RORgamma inh inactive, IL-1B inflam inh inactive and DT40 TDP1 CPT inactive.
`Cc1nc2ccccc2c2oc(C(=O)N3CCN(C4CCCCC4)CC3)cc12` gave DT40 TDP1 no CPT 11.6µM, ELG1 repair inh 7.31µM, VP16 counter inactive, RORgamma inh inactive, IL-1B inflam inh inactive and DT40 TDP1 CPT 20.6µM.
Cc1cccc(NC(=O)c2nc[nH]c2C(=O)NCCCNC(=O)c2[nH]cnc2C(=O)Nc2cccc(C)c2)c1 was read as DT40 TDP1 no CPT inconclusive, ELG1 repair inh 9.2µM, IL-1B inflam inh inactive and DT40 TDP1 CPT inactive.
For CCOC(=O)C1=NN(C(C)=O)C2(CC(=O)N(c3ccc(C)c(C)c3)C2=O)C1 (stereo not drawn) the results were DT40 TDP1 no CPT inactive, ELG1 repair inh inconclusive, VP16 counter inactive, RORgamma inh inactive, IL-1B inflam inh inactive and DT40 TDP1 CPT inactive.
O=C(Cc1cccc2c(=O)cc(-c3ccccc3)oc12)OCCN1CCOCC1 was read as DT40 TDP1 no CPT inactive, IL-1B inflam inh inactive and DT40 TDP1 CPT inactive.
For CCOc1ccc(S(=O)(=O)N2CCC(C(=O)NCCc3ccccc3)CC2)cc1 the results were DT40 TDP1 no CPT inactive, ELG1 repair inh inactive, VP16 counter inactive, RORgamma inh inactive, IL-1B inflam inh inactive and DT40 TDP1 CPT inactive.
For Cc1ccc(S(=O)(=O)N(C)c2ccc3sc(C)nc3c2)cc1 the results were DT40 TDP1 no CPT 23µM, ELG1 repair inh inactive, VP16 counter inactive, RORgamma inh inactive, IL-1B inflam inh inactive and DT40 TDP1 CPT inconclusive.
O=C(O)/C=C/c1ccc2ccccc2n1 was read as DT40 TDP1 no CPT inactive, ELG1 repair inh inactive, VP16 counter inactive, RORgamma inh inactive, IL-1B inflam inh -71 and DT40 TDP1 CPT inconclusive.
For Cc1cc(C)cc(C(=O)Nc2ccc(-c3nc4ncccc4o3)cc2)c1 the results were DT40 TDP1 no CPT inconclusive and DT40 TDP1 CPT 21µM.
Screening CC1(C)CCC[C@]2(C)C(CS(=O)c3ccccc3)=C(C=O)CC[C@@H]12 (stereo partly drawn) returned DT40 TDP1 no CPT 21µM, IL-1B inflam inh inconclusive and DT40 TDP1 CPT inconclusive.
For CC(=O)Oc1cccc2c1C(=O)c1c(OC(C)=O)cc(C(=O)O)cc1C2=O the results were DT40 TDP1 no CPT inconclusive, ELG1 repair inh inactive, VP16 counter inactive, RORgamma inh inconclusive, IL-1B inflam inh inactive and DT40 TDP1 CPT inconclusive.
O=C(NCCc1ccccc1)/C(=C\c1cccc([N+](=O)[O-])c1)NC(=O)c1ccco1 was read as DT40 TDP1 no CPT inconclusive, ELG1 repair inh inactive, VP16 counter inactive, RORgamma inh inconclusive, IL-1B inflam inh inactive and DT40 TDP1 CPT inconclusive.
Screening O=C(c1cc(Sc2cccc(Cl)c2)nc2ccccc12)N1CCN(c2ccccn2)CC1 returned DT40 TDP1 no CPT inconclusive, ELG1 repair inh 20.6µM, VP16 counter inconclusive, RORgamma inh inactive, IL-1B inflam inh inactive and DT40 TDP1 CPT 14.6µM.
For CCc1ccc(C(=O)C[N+]2(C)CCOCC2)cc1 the results were DT40 TDP1 no CPT inactive and DT40 TDP1 CPT inactive.
Screening CCOc1ccc(-c2nc(S(=O)(=O)c3ccccc3)c(N3CCC(C(N)=O)CC3)o2)cc1 returned DT40 TDP1 no CPT inactive, ELG1 repair inh inactive, VP16 counter inactive, RORgamma inh inactive, IL-1B inflam inh inactive and DT40 TDP1 CPT inactive.
